Inconclusive results are not listed. Active and inactive are the calls of the source. Unless noted, calls follow the shape of the dose curve; as a rule, active = well fitted curve in the direction sought with a large enough effect; inconclusive = small, poorly fitted or top-dose-only effect, or another doubt; inactive = no such curve, though single readings can be large; an effect the other way counts as inactive or inconclusive.
What was measured:
[1] = target: Tumor susceptibility gene 101 protein (Homo sapiens) (UniProt Q99816); test: qHTS Validation Assay for Iinhibitors of HIV-1 Budding by Blocking the Interaction of PTAP/TSG101 (AID 485342; calls by dose curve)
Chain of Tumor susceptibility gene 101 protein (Homo sapiens) (Q99816 whole entry, looked up, the tested form may be a part): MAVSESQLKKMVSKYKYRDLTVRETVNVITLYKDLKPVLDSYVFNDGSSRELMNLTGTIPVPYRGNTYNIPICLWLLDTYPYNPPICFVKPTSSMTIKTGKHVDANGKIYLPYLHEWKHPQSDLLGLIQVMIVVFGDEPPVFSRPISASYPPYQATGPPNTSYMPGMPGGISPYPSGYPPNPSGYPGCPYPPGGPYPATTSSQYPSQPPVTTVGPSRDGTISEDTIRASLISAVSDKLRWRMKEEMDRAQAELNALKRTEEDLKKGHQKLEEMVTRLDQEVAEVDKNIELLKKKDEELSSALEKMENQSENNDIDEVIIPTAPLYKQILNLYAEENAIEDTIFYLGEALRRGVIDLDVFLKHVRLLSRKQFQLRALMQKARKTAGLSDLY
How it was run: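 Tsg101 binding domain (10 uM) with FITC-labeled PTAP peptide (50 nM) in HEPES pH 7.5 buffer, 20 min at r.t. with compounds. Binding measured by fluorescence polarization.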

[2] = target: Beta-2 adrenergic receptor (Homo sapiens) (UniProt P07550); test: qHTS validation assay of beta-arrestin-biased ligands of beta2-adrenergic receptor (AID 485366)
Chain of Beta-2 adrenergic receptor (Homo sapiens) (P07550 whole entry, looked up): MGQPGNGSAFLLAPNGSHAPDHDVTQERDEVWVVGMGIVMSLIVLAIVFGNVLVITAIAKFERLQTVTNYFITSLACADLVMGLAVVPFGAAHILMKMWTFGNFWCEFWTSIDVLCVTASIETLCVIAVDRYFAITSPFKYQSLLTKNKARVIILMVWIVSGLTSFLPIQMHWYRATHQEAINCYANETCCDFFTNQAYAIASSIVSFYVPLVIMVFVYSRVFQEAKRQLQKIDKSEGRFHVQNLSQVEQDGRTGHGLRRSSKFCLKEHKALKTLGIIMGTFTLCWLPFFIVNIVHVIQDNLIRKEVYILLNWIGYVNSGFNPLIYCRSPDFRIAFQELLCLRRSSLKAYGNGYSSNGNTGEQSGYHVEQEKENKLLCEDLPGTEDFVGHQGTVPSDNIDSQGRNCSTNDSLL
How it was run: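 Luminescence from a tTA-responsive luciferase, induced when recombinant beta-arrestin is recruited to recombinant beta2-AR, served as the agonism signal. Cells were exposed to compound for 18 hr at 37 degrees C; titrations spanned up to 46 microM.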

[3] = target: M-phase phosphoprotein 8 (Homo sapiens) (UniProt Q99549); test: qHTS Validation Assay for Inhibitors for MPP8 Chromodomain Interactions with Methylated Histone Tails (AID 488949); also: nearly all actives have a fitted effect of over 55% in size; also: potency is read from the fitted curve at half-maximal effect
Chain of M-phase phosphoprotein 8 (Homo sapiens) (Q99549 whole entry, looked up): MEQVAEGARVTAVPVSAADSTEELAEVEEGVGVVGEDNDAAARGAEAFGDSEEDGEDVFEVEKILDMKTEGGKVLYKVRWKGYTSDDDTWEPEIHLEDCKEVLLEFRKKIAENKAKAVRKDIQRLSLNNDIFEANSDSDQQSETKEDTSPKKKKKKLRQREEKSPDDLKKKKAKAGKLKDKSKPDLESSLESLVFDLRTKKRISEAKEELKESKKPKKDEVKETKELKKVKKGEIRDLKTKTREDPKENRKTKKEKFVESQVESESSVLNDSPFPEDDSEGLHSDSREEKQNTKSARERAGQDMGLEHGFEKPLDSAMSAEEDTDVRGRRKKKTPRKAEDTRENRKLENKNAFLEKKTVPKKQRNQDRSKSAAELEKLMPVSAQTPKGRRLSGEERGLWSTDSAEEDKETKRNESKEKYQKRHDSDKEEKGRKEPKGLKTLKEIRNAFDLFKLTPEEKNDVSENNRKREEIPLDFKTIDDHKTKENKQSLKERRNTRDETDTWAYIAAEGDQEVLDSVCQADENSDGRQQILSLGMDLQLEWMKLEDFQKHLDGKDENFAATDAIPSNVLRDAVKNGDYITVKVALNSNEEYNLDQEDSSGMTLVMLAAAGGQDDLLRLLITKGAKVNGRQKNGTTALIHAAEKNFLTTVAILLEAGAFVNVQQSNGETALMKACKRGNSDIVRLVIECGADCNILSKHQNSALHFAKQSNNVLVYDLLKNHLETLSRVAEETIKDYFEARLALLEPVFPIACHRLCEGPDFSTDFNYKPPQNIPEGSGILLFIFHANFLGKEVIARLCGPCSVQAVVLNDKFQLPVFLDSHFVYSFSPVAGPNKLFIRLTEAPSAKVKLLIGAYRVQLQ
How it was run: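 MPP8 (50 nM) was pre-bound to 50 nM biotinylated H3(1-18)K9me3 peptide in PBS pH 7.4 with 0.01% Tween-20. Compounds were then added for 30 min at room temperature, and complex disruption was read by AlphaScreen with streptavidin donor and nickel-chelate acceptor beads.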

[4] = target: Chromobox protein homolog 1 (Homo sapiens) (UniProt P83916); test: qHTS Validation Assay for Inhibitors of HP1-beta Chromodomain Interactions with Methylated Histone Tails (AID 488953); also: nearly all actives have a fitted effect of over 50% in size; also: potency is read from the fitted curve at half-maximal effect
Chain of Chromobox protein homolog 1 (Homo sapiens) (P83916 whole entry, looked up): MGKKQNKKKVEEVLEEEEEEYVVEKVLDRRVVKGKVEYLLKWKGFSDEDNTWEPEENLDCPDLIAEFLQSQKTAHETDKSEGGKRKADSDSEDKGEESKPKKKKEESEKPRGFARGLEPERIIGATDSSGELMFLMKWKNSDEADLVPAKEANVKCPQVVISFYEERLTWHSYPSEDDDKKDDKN
How it was run: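 HP1-beta (50 nM) was preincubated 30 min at room temperature with biotinylated H3(1-18)K9me3 peptide (50 nM) in PBS pH 7.4, 0.01% Tween-20, then with compounds 30 min. AlphaScreen signal was read after streptavidin donor/nickel chelate acceptor beads (10 ug/mL final).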

[5] = target: D(1A) dopamine receptor (Homo sapiens) (UniProt P21728); test: HTS Assay for Allosteric Agonists of the Human D1 Dopamine Receptor: Primary Screen for Agonists (AID 488981)
Chain of D(1A) dopamine receptor (Homo sapiens) (P21728 whole entry, looked up): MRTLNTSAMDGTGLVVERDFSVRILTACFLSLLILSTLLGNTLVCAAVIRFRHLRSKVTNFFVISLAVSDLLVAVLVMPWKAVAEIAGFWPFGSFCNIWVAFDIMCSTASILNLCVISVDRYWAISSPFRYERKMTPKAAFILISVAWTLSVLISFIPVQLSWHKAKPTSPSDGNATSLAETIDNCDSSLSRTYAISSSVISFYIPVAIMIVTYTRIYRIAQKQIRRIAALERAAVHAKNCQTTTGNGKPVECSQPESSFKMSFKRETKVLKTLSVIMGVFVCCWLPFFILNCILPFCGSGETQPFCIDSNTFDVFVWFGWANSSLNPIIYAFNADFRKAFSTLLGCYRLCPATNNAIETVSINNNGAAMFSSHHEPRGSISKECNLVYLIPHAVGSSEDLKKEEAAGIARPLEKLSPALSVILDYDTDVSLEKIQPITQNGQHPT
How it was run: (§1)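 Calcium flux in an inducible, force-coupled HEK293 Trex D1 line (overnight at 30 C): agonist mode is the 180 s kinetic read after compound; potentiator mode is the following 180 s read after dopamine at EC20.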

[6] = target: D(1A) dopamine receptor (Homo sapiens) (UniProt P21728); test: HTS Assay for Allosteric Agonists of the Human D1 Dopamine Receptor: Primary Screen for Potentiators (AID 488982); also: potency is read from the fitted curve at half-maximal effect
How it was run: as §1

[7] = target: D(1A) dopamine receptor (Homo sapiens) (UniProt P21728); test: HTS Assay for Allosteric Agonists of the Human D1 Dopamine Receptor: Primary Screen for Antagonists (AID 488983);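 also: calcium flux response to an EC80 dopamine challenge measured with no-wash dye; nearly all actives have a fitted effect of over 65% in size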
How it was run: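 Tetracycline-induced HEK293 T-REx cells expressing force-coupled D1 were plated overnight at 30 C, dye-loaded for calcium, and read kinetically. Compounds were pinned in, then an EC80 dopamine challenge followed after 180 s to reveal antagonism.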

[8] = target: Ubiquitin carboxyl-terminal hydrolase 2 (Homo sapiens) (UniProt O75604); test: qHTS Validation Assay for Inhibitors of Ubiquitin-specific Protease USP2a Using CHOP2 as the Reporter (AID 463106)
How it was run: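 10nM USP2 core + cpd, 30min RT; add 25nM Ub-CHOP2/25nM substrate; 60min RT; FI 485/531nm. Buffer Tris pH 8.0, CaCl2, BME, CHAPS. Norm. to NEM = 100% inhibition; time-zero read flags fluorescent artifacts.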

[9] = target: Thioredoxin reductase 1, cytoplasmic (Rattus norvegicus) (UniProt O89049); test: qHTS Assay for Substrates of Mammalian Selenoprotein Thioredoxin Reductase 1 (TrxR1) (AID 488772);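 also: NADPH fluorescence in the first read after selenite addition and not the 8 min delta; series mostly up to about 57 µM; a drop in NADPH fluorescence below the no-compound background marks a TrxR1 substrate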
Chain of Thioredoxin reductase 1, cytoplasmic (Rattus norvegicus) (O89049 whole entry, looked up): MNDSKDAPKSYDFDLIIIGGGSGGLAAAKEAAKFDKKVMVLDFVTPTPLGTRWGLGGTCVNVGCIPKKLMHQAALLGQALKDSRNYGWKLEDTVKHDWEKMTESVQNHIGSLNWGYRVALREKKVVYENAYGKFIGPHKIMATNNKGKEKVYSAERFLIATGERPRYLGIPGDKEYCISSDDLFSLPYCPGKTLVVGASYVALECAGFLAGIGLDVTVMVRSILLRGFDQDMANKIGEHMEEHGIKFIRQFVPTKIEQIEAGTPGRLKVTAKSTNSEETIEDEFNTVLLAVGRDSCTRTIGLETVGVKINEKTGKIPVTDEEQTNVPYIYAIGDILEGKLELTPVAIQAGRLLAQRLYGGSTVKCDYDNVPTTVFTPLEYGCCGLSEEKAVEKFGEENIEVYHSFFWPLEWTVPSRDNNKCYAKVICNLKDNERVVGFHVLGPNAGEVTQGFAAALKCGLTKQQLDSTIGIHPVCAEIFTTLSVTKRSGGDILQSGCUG
How it was run: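 Quantitative HTS in Tris-HCl buffer at pH 7.5 with EDTA and Tween-20, using rat TrxR1, 400 uM NADPH and 400 uM selenite (final). A fall in initial NADPH fluorescence relative to background marked substrate behaviour.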

[10] = target: Flap endonuclease 1 (Homo sapiens) (UniProt P39748); test: qHTS Validation Assay for the Inhibitors of Human Flap endonuclease 1 (FEN1) (AID 488816)
Chain of Flap endonuclease 1 (Homo sapiens) (P39748 whole entry, looked up): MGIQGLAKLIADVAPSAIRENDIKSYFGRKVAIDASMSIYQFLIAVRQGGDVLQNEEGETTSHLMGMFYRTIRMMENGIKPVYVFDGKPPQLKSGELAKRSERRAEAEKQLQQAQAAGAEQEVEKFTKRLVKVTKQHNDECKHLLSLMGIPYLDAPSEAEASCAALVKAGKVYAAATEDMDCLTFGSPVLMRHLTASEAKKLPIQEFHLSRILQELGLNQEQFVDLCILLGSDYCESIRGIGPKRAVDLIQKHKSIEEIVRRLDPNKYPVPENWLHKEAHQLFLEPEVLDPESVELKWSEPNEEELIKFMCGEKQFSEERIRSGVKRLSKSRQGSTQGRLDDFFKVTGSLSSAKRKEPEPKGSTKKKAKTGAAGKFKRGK
How it was run: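 Readings taken at 0 and 15 min after starting the reaction with 50 nM (final) substrate supplied the signal. Compounds had first sat with 10 nM FEN1 reagent for 15 min at room temperature. Values come from Hill-equation concentration-response fits.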

[11] = target: Methanococcus maripaludis chaperonin (MmCpn) (UniProt Q6LX38); test: High-Throughput Screening for Modulators of Cytosolic Chaperonin Activity: MmCpn Primary Screen (AID 488978);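 also: 50 nM MmCpn enzyme hydrolysing 30 µM ATP at 37 °C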
Chain of Methanococcus maripaludis chaperonin (MmCpn) (Q6LX38 1-543): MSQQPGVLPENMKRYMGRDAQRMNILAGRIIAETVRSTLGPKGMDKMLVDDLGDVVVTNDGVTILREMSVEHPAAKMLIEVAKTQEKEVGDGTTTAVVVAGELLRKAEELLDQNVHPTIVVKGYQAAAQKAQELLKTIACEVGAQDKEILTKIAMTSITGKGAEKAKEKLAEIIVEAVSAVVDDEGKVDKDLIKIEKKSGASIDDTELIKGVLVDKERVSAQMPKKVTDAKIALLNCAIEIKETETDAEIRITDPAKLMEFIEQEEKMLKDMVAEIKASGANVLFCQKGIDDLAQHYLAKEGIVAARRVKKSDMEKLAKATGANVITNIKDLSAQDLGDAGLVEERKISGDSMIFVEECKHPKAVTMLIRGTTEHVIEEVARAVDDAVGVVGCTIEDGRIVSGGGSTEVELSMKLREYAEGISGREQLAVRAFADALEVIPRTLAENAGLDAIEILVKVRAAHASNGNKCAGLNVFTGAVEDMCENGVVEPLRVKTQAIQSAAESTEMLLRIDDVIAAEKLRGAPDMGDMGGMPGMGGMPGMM
How it was run: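 MmCpn at 50 nM final was preincubated 5 min at RT with compound. ATP was then added at 30 uM final for 10 min at 37 C. ADP formed was detected by Transcreener HTRF (665/590 nm).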

[12] = Quantitative high throughput screen for delayed death inhibitors of the malarial parasite plastid, 96 hour incubation (AID 488745); also: nearly all actives have a fitted effect of over 70% in size; also: potency is read from the fitted curve at half-maximal effect
How it was run: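 P. falciparum carrying an integrated firefly luciferase reporter, grown in erythrocytes (2% hematocrit, 0.1% parasitemia final) in RPMI 1640/0.5% Albumax, was exposed to compound for 96 h (two generations) at 37 C, 5% CO2. Luminescence decrease indicated growth inhibition.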

[13] = Quantitative high throughput screen for delayed death inhibitors of the malarial parasite plastid, 48 hour incubation (AID 488752); also: nearly all actives have a fitted effect of over 65% in size; also: potency is read from the fitted curve at half-maximal effect
How it was run: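 Erythrocytes infected with P. falciparum carrying an integrated firefly luciferase reporter (2% hematocrit, 0.1% parasitemia final) were exposed to compounds in RPMI 1640/0.5% Albumax for 48 h at 37 C, 5% CO2. Growth inhibition was scored as reduced luminescence.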

[14] = target: Transient receptor potential cation channel subfamily V member 1 (Homo sapiens) (UniProt Q8NER1); test: HTS Assay for Compounds that Act as Enhancers of the Vanilloid Receptor 1 (AID 488979)
How it was run: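 Calcium influx kinetics via Fluo-8 (480/520 nm) in TRPV1-expressing cells, 2000/well cultured overnight at 35.5C. Compound-alone read 3 min (agonist phase), followed by EC20 capsaicin challenge for 2 min (enhancer phase).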

[15] = qHTS Validation Assay to Find Inhibitors of Chronic Active B-Cell Receptor Signaling (AID 485345; active = well fitted curve in the direction sought with a large enough effect in the main read-out, with a control signal flat, not every such curve was filed as active)
How it was run: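 Read-out: ratio of filter-corrected green (IkappaBalpha fusion) to red (native) luciferase signal in doxycycline-induced TMD8 cells after 4 h at 37C. Titration spanned 46 uM–3 nM; Data were normalised to basal cells and 10 uM MG-132 wells.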

[16] = target: ATP-dependent 6-phosphofructokinase (Trypanosoma brucei brucei) (UniProt O15648); test: qHTS Validation Assay to Find Inhibitors of T. brucei phosphofructokinase (AID 485368)
Chain of ATP-dependent 6-phosphofructokinase (Trypanosoma brucei brucei) (O15648 whole entry, looked up): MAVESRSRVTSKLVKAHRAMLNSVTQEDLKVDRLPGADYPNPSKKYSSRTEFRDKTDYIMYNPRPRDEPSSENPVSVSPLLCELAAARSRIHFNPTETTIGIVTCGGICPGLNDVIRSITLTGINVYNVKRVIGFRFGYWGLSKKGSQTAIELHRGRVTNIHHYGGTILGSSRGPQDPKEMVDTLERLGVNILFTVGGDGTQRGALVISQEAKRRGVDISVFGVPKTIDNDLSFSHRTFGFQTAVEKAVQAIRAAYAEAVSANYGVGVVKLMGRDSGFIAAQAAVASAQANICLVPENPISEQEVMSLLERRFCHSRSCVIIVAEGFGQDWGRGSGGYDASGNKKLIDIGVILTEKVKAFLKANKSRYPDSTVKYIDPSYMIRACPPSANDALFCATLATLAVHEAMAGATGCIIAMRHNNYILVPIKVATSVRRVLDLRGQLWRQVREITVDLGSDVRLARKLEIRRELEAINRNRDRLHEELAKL
How it was run: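 Activity was normalized between 1x (1.25 nM) PFK wells as no inhibition and enzyme-free wells as full inhibition, from luminescence after ADP-Glo detection of ADP made from 0.5 mM F6P and 0.1 mM ATP over 45 min.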

[17] = target: Thioredoxin reductase 1, cytoplasmic (Rattus norvegicus) (UniProt O89049); test: qHTS Assay for Inhibitors of Mammalian Selenoprotein Thioredoxin Reductase 1 (TrxR1) (AID 488773); conditions: Potency: inhibition;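 also: drop in NADPH fluorescence over an 8 min run after selenite addition; series mostly up to about 57 µM; nearly all actives have a fitted effect of over 40% in size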
How it was run: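 Steps: enzyme (90 nM) plus NADPH (400 uM final), 5 min at ~22 deg C; compound added, 15 min; selenite (400 uM final) added; fluorescence followed for 8 min. Concentration-response curves derived from the normalized delta values.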

[18] = target: Thyrotropin receptor (Homo sapiens) (UniProt P16473); test: qHTS Assay for Antagonists of the Thyroid Stimulating Hormone Receptor (AID 488980); also: series mostly up to about 58 µM
Chain of Thyrotropin receptor (Homo sapiens) (P16473 whole entry, looked up): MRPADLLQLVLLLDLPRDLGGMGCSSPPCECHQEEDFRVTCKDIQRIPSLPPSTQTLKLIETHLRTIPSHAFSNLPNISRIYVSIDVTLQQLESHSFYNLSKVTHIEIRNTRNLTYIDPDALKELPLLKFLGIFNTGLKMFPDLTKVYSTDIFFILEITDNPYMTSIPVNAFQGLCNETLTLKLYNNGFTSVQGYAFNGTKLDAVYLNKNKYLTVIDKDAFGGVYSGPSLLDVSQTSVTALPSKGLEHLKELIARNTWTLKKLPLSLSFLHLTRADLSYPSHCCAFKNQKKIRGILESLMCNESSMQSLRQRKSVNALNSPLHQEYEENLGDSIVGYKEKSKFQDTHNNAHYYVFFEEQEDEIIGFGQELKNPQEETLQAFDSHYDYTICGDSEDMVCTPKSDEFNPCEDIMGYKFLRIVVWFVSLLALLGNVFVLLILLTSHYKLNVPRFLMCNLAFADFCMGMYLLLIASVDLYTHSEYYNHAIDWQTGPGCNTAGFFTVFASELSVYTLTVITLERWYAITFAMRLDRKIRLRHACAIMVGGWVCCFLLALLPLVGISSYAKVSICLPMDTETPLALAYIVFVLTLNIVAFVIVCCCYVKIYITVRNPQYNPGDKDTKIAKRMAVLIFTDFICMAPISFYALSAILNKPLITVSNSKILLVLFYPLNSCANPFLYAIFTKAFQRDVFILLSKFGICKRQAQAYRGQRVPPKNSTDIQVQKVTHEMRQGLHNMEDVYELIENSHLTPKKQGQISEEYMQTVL
How it was run: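 TSHR-transfected HEK293 cells (2000/well) in HEPES-buffered HBSS with 70 uM RO 20-1724 were stimulated with 4 nM TSH (EC80, final) in the presence of compound. cAMP was measured by HTRF competition after lysis and 30 min at RT.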

[19] = target: DNA polymerase III PolC-type (Bacillus subtilis (strain 168)) (UniProt P13267); test: qHTS Validation Assay for the Inhibitors of DNA Replication in Gram-Positive Bacteria (AID 485295);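 also: PicoGreen fluorescence of double-stranded DNA made on primed circular M13 template; series mostly up to about 57 µM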
How it was run: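 Reconstituted B. subtilis Pol III holoenzyme (PolC, beta clamp, SSB, primase) preincubated with compound, then M13Gori single-stranded circular template with dNTPs/NTPs added; room temperature reaction. Stopped with EDTA/PicoGreen; dsDNA fluorescence read, EDTA as full-inhibition control.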

Measured: Potency

N.N.N.N.N.N.N.N.N.N.N.N.N.N.O.O.[Ru+4].[Ru+5].[Ru+5]
inactive: [1] | [2] | [5] | [6] | [7]
active: [3] 8.44 µM | [4] 4.47 µM

N#C/C(=C\c1ccc(-c2cc(Cl)ccc2Cl)o1)C(=O)Nc1cccc2ncccc12
inactive: [8] | [1] | [2] | [9] | [10] | [3] | [4] | [11] | [6] | [7]

C=C/C(C)=C/[C@@]1(C)SC(=O)C(C)=C1O
active: [3] 50.1 µM
inactive: [12] | [13] | [14]

CN1C2CCC1CC(OC(=O)C(O)c1ccccc1)C2 (stereo unspecified)
inactive: [8] | [1] | [15] | [16] | [13] | [17] | [3] | [4] | [11] | [14] | [18] | [5] | [6] | [7]

CCCCCCCCCCCCCCCCCCNC(=O)OCC(COP(=O)([O-])OCC[n+]1ccsc1)OC (stereo unspecified)
inactive: [19] | [1] | [15] | [2] | [12] | [13] | [9] | [17] | [3] | [4] | [11] | [14] | [18] | [5] | [6] | [7]

C=C[C@@H]1CN2CC[C@@H]1C[C@H]2[C@H](O)c1ccnc2ccc(OC)cc12
active: [12] 0.0329 µM | [13] 0.0928 µM
inactive: [19] | [1] | [15] | [2] | [9] | [4] | [11] | [5]

CC[C@@H](C)[C@H]1O[C@]2(CC[C@H]1C)C[C@@H]1C[C@@H](CC=C(C)[C@@H](O[C@H]3C[C@H](OC)[C@@H](O[C@H]4C[C@H](OC)[C@@H](O)[C@H](C)O4)[C@H](C)O3)[C@@H](C)C=CC=C3CO[C@@H]4[C@H](O)C(C)=C[C@@H](C(=O)O1)[C@]34O)O2
inactive: [8] | [1] | [2] | [16] | [17] | [10] | [3] | [4] | [11] | [5] | [7]
active: [6] 2.06 µM

CC[C@@H](C)[C@H]1O[C@]2(CC[C@@H]1C)C[C@@H]1C[C@@H](C/C=C(\C)[C@@H](O[C@H]3C[C@H](OC)[C@@H](O[C@H]4C[C@H](OC)[C@@H](O)[C@H](C)O4)[C@H](C)O3)[C@@H](C)/C=C/C=C3\CO[C@@H]4[C@H](O)C(C)=C[C@@H](C(=O)O1)[C@]34O)O2
inactive: [18]
active: [12] 0.117 µM | [13] 1.65 µM

CN[C@H](CC(C)C)C(=O)N[C@H]1C(=O)N[C@@H](CC(N)=O)C(=O)N[C@H]2C(=O)N[C@H]3C(=O)N[C@H](C(=O)N[C@H](C(=O)O)c4cc(O)cc(O)c4-c4cc3ccc4O)[C@H](O)c3ccc(c(Cl)c3)Oc3cc2cc(c3O[C@@H]2O[C@H](CO)[C@@H](O)[C@H](O)[C@H]2O[C@H]2C[C@](C)(N)[C@H](O)[C@H](C)O2)Oc2ccc(cc2Cl)[C@H]1O
inactive: [13] | [3] | [14] | [18]

COc1ccc2c(c1)CCC1C2CC[C@@]2(C)C1CC[C@@H]2NCCCCCCN1C(=O)CCC1=O (stereo partly specified)
inactive: [8] | [1] | [2] | [9] | [17] | [10] | [3] | [4] | [6]

COc1ccccc1N1CCN(CCCCNS(=O)(=O)c2cccc3c(N(C)C)cccc23)CC1
inactive: [8] | [1] | [2] | [13] | [9] | [17] | [10] | [3] | [11] | [14] | [5] | [6]
